Legend:
Conditions in all cases: concentration: 1 μM,replicates: in singlicate; n = 1
IKK-alpha = system: T1, IKK-alpha
T1 construct: gene CHUK

IKK-beta = system: T2, IKK-beta
T2 construct: gene IKBKB

IKK-epsilon = system: T3, IKK-epsilon
T3 construct: gene IKBKE

INSRR = system: INSRR
INSR = system: INSR
IRAK1 = system: IRAK1
IRAK3 = system: IRAK3
IRAK4 = system: IRAK4
ITK = system: ITK
[1] = system: JAK1(JH1domain-catalytic)
[2] = system: JAK1(JH2domain-pseudokinase)
[3] = system: JAK2(JH1domain-catalytic)
[4] = system: JAK3(JH1domain-catalytic)
JNK1 = system: T4, JNK1
T4 construct: gene MAPK8

JNK2 = system: T5, JNK2
T5 construct: gene MAPK9

JNK3 = system: T6, JNK3
T6 construct: gene MAPK10

KIT-autoinhibited = system: KIT-autoinhibited
KIT = system: KIT
LATS1 = system: LATS1
LATS2 = system: LATS2
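Further: KINOMEscan kinase panel screen.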

Row | SMILES | %Inh (IKK-alpha) [%] | %Inh (IKK-beta) [%] | %Inh (IKK-epsilon) [%] | %Inh (INSRR) [%] | %Inh (INSR) [%] | %Inh (IRAK1) [%] | %Inh (IRAK3) [%] | %Inh (IRAK4) [%] | %Inh (ITK) [%] | %Inh [1] [%] | %Inh [2] [%] | %Inh [3] [%] | %Inh [4] [%] | %Inh (JNK1) [%] | %Inh (JNK2) [%] | %Inh (JNK3) [%] | %Inh (KIT-autoinhibited) [%] | %Inh (KIT) [%] | %Inh (LATS1) [%] | %Inh (LATS2) [%]
1 | OCCn1cc(-c2cnc3nnn(Cc4ccc5ncccc5c4)c3n2)cn1 | 3 | 0 | 0 | 0 | 0 | 0 | 0 | 0 | 0 | 0 | 10 | 0 | 0 | 10 | 0 | 0 | 0 | 0 | 0 | 24
2 | N#Cc1cccc(C(=O)NC2CCN(c3ccnc(Nc4ccc(F)cc4)n3)C2)c1 (centres unmarked) [GSK1379708] | 16 | 16 | 0 | 0 | 4 | 17 | 27 | 2 | 2 | 17 | 0 | 16 | 0 | 26 | 34 | 17 | 0 | 9 | 0 | 0
3 | CN(c1ccccc1CNc1nc(Nc2ccc3c(c2)CC(=O)N3)ncc1C(F)(F)F)S(C)(=O)=O | 0 | 0 | 35 | 69 | 93.5 | 26 | 65 | 27 | 56 | 74 | 66 | 98.6 | 99.2 | 64 | 66 | 63 | 0 | 38 | 65 | 76
4 | CS(=O)(=O)c1cccc(CNc2nc(Nc3ccc4c(c3)[C@@H]3C[C@@H]4CNC3=O)ncc2C(F)(F)F)c1 | 5 | 0 | 87 | 74 | 94.5 | 39 | 0 | 0 | 49 | 93 | 91.1 | 98.4 | 100 | 38 | 30 | 46 | 39 | 42 | 24 | 45
5 | Cc1ccc(CC(=O)N2CCc3cc(-c4cn(C)c5ncnc(N)c45)ccc32)cc1 [GSK2634758] | 1 | 0 | 36 | 12 | 4 | 13 | 0 | 0 | 13 | 6 | 0 | 0 | 0 | 13 | 12 | 0 | 0 | 98.6 | 0 | 9
6 | COc1cccc(C2=C(Nc3cccc(Cl)c3)C(=O)NC2=O)c1 [SB-341556] | 39 | 47 | 0 | 0 | 13 | 46 | 0 | 52 | 13 | 7 | 0 | 45 | 92.9 | 25 | 44 | 32 | 0 | 14 | 0 | 0
7 | CSc1nccc(-c2c(-c3ccc(F)cc3)ncn2CCCN2CCOCC2)n1.Cl [SB-217146] | 0 | 0 | 0 | 0 | 2 | 25 | 0 | 0 | 6 | 0 | 40 | 39 | 0 | 10 | 45 | 34 | 32 | 0 | 0 | 0
8 | C[C@@H](Oc1cc(-n2cnc3ccc(-c4ccncc4)cc32)sc1C(N)=O)c1ccccc1Cl [GSK483724] | 7 | 13 | 24 | 0 | 0 | 49 | 81 | 17 | 22 | 0 | 0 | 19 | 0 | 45 | 27 | 18 | 6 | 36 | 3 | 54
9 | Cl.Nc1n[nH]c2cc(-c3ccccn3)ccc12 [GSK2189892] | 0 | 0 | 24 | 0 | 0 | 0 | 6 | 0 | 4 | 10 | 14 | 31 | 0 | 0 | 0 | 0 | 0 | 4 | 0 | 9
10 | CCOC(=O)N1CCC(n2cnc(-c3ccc(F)cc3)c2-c2ccnc(N)n2)CC1 [SB-219952] | 0 | 0 | 0 | 0 | 0 | 10 | 19 | 11 | 0 | 0 | 42 | 32 | 0 | 77 | 96.8 | 98.4 | 8 | 40 | 0 | 0
11 | C[C@@H]1CNc2c(sc3ccc4nc(-c5ccc(O)cc5)ccc4c23)C(=O)N1 | 27 | 24 | 14 | 0 | 7 | 97.1 | 14 | 14 | 3 | 0 | 36 | 53 | 94.6 | 18 | 0 | 6 | 0 | 54 | 17 | 13
12 | C[C@@H](Oc1cc(-n2cnc3cc(-c4ccncc4)ccc32)sc1C(N)=O)c1ccccc1Cl [GSK479719] | 37 | 50 | 0 | 0 | 0 | 48 | 0 | 26 | 11 | 0 | 0 | 58 | 48 | 7 | 10 | 11 | 0 | 64 | 10 | 0
13 | O=C1NCCc2[nH]c(-c3ccncc3)cc21 | 88 | 40 | 2 | 0 | 8 | 98.6 | 0 | 0 | 0 | 6 | 26 | 73 | 87 | 30 | 24 | 45 | 0 | 14 | 23 | 34
14 | COc1cc2nccc(Nc3ccc(Oc4ccccc4)cc3)c2cc1OC.Cl [GI261656] | 0 | 0 | 35 | 0 | 0 | 0 | 0 | 0 | 0 | 8 | 0 | 100 | 0 | 4 | 10 | 0 | 0 | 79 | 0 | 9
15 | O=C(Nc1cccc(Oc2ccc3nccn3n2)c1)Nc1cccc(C(F)(F)F)c1 | 34 | 0 | 0 | 15 | 0 | 13 | 23 | 0 | 0 | 27 | 0 | 9 | 25 | 0 | 0 | 0 | 68 | 100 | 0 | 0
16 | CN(c1ccc2c(c1)nc(NCc1ccc(F)cc1)n2C)c1ccnc(Nc2ccc(CS(C)(=O)=O)cc2)n1.Cl [GW813244] | 15 | 0 | 0 | 15 | 27 | 49 | 1 | 0 | 0 | 38 | 56 | 54 | 100 | 42 | 39 | 0 | 69 | 99.9 | 10 | 0
17 | COc1cc2c(Nc3ccc(NC(=O)c4ccccc4)cc3)ncnc2cc1OCCCN1CCOCC1 [GSK301329] | 0 | 4 | 0 | 0 | 0 | 5 | 26 | 11 | 26 | 0 | 0 | 0 | 0 | 0 | 19 | 12 | 41 | 99.1 | 0 | 0
18 | CCCC(=O)Nc1n[nH]c2ncccc12 [SB-601436] | 0 | 0 | 0 | 0 | 0 | 0 | 0 | 0 | 0 | 5 | 4 | 18 | 0 | 20 | 6 | 1 | 0 | 0 | 40 | 0
19 | COc1cccc(OC)c1C(=O)Nc1cccc(-c2nn3ccccc3c2-c2ccnc(Nc3cccc(F)c3)n2)c1 [GSK361065] | 0 | 0 | 4 | 0 | 0 | 0 | 0 | 0 | 93.8 | 0 | 4 | 3 | 0 | 44 | 0 | 0 | 11 | 90.9 | 6 | 10

Source: publication PMC5540273 (PLoS ONE, 2017)
